Data reported in article PMC7862700, “An all-to-all approach to the identification of sequence-specific readers for epigenetic DNA modifications on cytosine”.

Experiments:
Experiment in all cases: DAPPL (digital affinity profiling via proximity ligation, sequencing); 10 mM Tris-HCl pH 7.5, 50 mM NaCl, 1 mM DTT, 4% glycerol, room temperature, 30 min; GST-TFs on glutathione beads, 16-mer random dsDNA library, 0.1% formaldehyde crosslink after washing; high values mean tight binding
Details in all cases: protein: recombinant; tags: N-terminal GST; dsDNA, one strand shown
ELF4 = ELF4 (Homo sapiens, UniProt Q99607 1-663)
Method in brief: (§1)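 Pools were built from human transcription factors expressed in yeast as GST fusions, captured on glutathione beads and DNA-barcoded, along with a tag-only sample. Incubation with 200 nmole of a 16-mer random double-stranded DNA library lasted 30 min at room temperature in Tris/NaCl/DTT/glycerol buffer, and was followed by washing, 0.1% formaldehyde crosslinking, proximity ligation, PCR amplification and Illumina NextSeq500 sequencing. Binding signal is the quotient of each hexamer's read frequency for a factor and its frequency for the tag-only sample.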

ETV2 = molecular target: T1, ETV2 (Homo sapiens, UniProt O00321 1-342)
T1 sequence: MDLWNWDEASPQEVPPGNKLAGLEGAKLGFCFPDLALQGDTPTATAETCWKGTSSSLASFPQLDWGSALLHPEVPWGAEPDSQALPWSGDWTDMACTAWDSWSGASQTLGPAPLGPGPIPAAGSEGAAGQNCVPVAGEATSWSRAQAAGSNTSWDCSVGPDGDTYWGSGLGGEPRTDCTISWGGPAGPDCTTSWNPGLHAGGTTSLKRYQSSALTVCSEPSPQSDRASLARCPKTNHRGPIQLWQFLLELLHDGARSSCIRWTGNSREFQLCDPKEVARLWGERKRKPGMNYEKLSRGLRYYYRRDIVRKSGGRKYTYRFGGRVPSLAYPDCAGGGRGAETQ
Method in brief: as §1

ELF3 = molecular target: T2, ELF3 (Homo sapiens, UniProt P78545 1-371)
T2 sequence: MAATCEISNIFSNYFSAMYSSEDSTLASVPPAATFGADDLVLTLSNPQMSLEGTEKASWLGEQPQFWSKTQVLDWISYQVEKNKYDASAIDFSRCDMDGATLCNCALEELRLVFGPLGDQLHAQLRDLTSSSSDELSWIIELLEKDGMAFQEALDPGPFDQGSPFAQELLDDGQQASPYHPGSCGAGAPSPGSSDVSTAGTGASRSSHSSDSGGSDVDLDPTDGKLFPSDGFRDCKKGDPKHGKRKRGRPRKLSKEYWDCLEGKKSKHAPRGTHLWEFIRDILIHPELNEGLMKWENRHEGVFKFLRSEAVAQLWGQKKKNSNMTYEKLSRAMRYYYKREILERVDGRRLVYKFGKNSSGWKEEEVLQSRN
Method in brief: as §1

ETV1 = ETV1 (Homo sapiens, UniProt P50549 1-477)
Method in brief: as §1

ERF = molecular target: T3, ERF (Homo sapiens, UniProt P50548 1-548)
T3 sequence: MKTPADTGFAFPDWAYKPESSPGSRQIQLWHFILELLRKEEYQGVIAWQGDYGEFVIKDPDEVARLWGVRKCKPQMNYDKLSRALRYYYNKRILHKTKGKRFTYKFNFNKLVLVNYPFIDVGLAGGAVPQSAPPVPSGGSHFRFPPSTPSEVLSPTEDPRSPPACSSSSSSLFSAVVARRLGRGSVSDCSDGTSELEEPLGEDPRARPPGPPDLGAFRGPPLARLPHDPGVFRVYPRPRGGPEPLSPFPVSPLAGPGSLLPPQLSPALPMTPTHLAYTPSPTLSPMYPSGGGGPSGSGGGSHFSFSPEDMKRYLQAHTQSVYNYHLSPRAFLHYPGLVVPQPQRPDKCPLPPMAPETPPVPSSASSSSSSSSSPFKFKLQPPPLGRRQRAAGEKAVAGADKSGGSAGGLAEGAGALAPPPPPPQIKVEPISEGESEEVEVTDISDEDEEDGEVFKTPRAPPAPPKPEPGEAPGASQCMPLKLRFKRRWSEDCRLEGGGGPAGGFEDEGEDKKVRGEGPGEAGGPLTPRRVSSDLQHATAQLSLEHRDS
Method in brief: as §1

ETV3L = molecular target: T4, ETV3L (Homo sapiens, UniProt Q6ZN32 1-361)
T4 sequence: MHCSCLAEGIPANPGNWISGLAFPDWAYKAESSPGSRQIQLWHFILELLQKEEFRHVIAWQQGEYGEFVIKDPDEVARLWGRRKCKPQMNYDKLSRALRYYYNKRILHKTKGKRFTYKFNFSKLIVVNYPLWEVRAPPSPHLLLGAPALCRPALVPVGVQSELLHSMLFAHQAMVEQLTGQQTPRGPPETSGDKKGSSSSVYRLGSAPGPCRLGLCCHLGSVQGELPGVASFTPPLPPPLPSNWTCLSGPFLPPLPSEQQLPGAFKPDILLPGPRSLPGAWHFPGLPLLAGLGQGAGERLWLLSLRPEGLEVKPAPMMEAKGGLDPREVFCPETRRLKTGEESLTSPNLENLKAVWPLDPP
Method in brief: as §1

ETS2 = molecular target: T5, ETS2 (Homo sapiens, UniProt P15036 1-469)
T5 sequence: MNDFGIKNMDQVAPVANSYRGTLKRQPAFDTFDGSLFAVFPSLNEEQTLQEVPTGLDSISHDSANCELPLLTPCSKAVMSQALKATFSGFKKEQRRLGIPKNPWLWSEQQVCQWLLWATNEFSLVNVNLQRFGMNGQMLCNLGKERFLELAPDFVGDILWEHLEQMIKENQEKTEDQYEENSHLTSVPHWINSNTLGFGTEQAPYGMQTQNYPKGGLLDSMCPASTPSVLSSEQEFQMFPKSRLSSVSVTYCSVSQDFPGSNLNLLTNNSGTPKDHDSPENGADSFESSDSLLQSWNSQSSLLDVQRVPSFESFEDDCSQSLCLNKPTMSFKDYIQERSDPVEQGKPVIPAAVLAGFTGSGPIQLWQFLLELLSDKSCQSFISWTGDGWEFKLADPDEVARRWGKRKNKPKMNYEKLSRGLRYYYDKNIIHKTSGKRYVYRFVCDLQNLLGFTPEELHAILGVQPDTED
Method in brief: as §1

ETV7 = molecular target: T6, ETV7 (Homo sapiens, UniProt Q9Y603 1-341)
T6 sequence: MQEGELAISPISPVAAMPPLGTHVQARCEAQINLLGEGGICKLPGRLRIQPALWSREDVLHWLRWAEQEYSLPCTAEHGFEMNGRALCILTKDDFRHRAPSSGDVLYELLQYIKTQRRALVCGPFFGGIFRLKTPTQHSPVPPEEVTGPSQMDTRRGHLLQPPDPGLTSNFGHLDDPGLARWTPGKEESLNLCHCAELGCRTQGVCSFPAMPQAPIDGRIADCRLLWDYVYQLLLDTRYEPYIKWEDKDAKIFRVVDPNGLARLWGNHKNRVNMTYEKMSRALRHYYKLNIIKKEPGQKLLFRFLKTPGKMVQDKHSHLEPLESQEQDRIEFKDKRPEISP
Method in brief: as §1

ETV3 = molecular target: T7, ETV3 (Homo sapiens, UniProt P41162-2 1-143)
T7 sequence: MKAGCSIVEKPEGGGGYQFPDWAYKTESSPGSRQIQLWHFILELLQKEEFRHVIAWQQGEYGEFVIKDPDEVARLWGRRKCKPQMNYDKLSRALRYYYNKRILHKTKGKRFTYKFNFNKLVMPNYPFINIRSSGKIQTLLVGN
Method in brief: as §1

ETV6 = ETV6 (Homo sapiens, UniProt P41212 1-452)
Method in brief: as §1

Chain of ETV1 (P50549 whole entry): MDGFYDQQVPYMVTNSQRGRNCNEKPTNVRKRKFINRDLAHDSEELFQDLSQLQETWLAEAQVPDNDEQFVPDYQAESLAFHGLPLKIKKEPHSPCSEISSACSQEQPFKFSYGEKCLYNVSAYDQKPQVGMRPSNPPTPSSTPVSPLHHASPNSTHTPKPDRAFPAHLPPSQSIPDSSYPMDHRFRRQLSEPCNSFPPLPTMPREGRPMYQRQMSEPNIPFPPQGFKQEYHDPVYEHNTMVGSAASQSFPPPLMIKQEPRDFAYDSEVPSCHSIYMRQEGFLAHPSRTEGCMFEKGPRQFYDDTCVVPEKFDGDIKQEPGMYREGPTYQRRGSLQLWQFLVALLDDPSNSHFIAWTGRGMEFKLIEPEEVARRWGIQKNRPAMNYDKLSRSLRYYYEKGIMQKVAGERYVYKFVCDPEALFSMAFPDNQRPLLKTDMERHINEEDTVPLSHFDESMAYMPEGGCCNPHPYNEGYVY
Chain of ELF4 (Q99607 whole entry, the tested form may be a part): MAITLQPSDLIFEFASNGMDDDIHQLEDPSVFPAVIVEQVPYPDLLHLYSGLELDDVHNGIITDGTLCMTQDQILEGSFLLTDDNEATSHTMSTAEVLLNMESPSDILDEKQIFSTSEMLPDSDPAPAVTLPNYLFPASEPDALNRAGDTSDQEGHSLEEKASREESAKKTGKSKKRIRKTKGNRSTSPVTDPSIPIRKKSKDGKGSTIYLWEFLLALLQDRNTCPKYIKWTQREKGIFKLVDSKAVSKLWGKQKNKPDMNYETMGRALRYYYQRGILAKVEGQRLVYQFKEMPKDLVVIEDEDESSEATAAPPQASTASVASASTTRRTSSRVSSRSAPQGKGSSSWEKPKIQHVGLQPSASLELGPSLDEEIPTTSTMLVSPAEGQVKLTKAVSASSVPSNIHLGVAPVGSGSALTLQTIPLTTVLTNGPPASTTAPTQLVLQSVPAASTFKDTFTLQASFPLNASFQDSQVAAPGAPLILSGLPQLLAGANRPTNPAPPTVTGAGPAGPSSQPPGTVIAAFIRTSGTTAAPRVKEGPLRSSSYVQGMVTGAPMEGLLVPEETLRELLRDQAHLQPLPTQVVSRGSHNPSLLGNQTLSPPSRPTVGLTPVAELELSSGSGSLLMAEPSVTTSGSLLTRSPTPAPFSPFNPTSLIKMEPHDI
Chain of ETV6 (P41212 whole entry): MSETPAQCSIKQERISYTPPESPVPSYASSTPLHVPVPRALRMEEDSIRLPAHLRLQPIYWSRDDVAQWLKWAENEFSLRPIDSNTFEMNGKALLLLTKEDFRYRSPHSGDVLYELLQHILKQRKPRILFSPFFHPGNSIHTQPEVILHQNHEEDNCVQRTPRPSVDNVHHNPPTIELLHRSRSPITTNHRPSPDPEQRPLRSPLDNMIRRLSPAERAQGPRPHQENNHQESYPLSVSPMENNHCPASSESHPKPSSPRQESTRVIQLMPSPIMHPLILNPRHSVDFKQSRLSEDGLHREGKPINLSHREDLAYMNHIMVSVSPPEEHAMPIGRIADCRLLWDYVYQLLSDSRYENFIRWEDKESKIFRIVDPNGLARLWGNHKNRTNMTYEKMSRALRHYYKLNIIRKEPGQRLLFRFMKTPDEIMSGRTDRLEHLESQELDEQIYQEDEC

Which binding signal (ELF4) does the source give for ATTGGC here?
Its binding signal is 1.14 fold enrichment (6-mer frequency, TF over GST control).

And the binding signal (ETV2)?
Its binding signal is 1.1 fold enrichment (6-mer frequency, TF over GST control).

What about the binding signal (ELF3) of the same sequence?
The binding signal was 1.24 fold enrichment (6-mer frequency, TF over GST control).

And the binding signal (ETV1)?
Its binding signal is 1.11 fold enrichment (6-mer frequency, TF over GST control).

What about the binding signal (ERF) of the same sequence?
Its binding signal is 1.15 fold enrichment (6-mer frequency, TF over GST control).

What about the binding signal (ETV3L) of the same sequence?
Its binding signal is 1.18 fold enrichment (6-mer frequency, TF over GST control).

And the binding signal (ETS2)?
The binding signal was 1.18 fold enrichment (6-mer frequency, TF over GST control).

What about the binding signal (ETV7) of the same sequence?
Its binding signal is 1.04 fold enrichment (6-mer frequency, TF over GST control).

What about the binding signal (ETV3) of the same sequence?
Its binding signal is 1.09 fold enrichment (6-mer frequency, TF over GST control).

What about the binding signal (ETV6) of the same sequence?
The binding signal was 1.13 fold enrichment (6-mer frequency, TF over GST control).
